According to PubChem BioAssay (NCI):
This is part of a sample that, as a whole, favours compounds with a hit. Of some 79,000 tested, about 15% had one in any assay. Rule as the data show it: active = growth inhibition above about 70%; inactive = the rest.

Experiments:
[1] = NCI Yeast Anticancer Drug Screen. Data for the rad50 strain (AID 155);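 also: 0% = growth of vehicle-only cultures of the same strain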; settings: S. cerevisiae rad50 strain growth inhibition; at 50.0 µM; hits give high values
Procedure, shortened: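 Cells are treated with compound, grown, and their growth is then scored against vehicle-only cultures of the same repair-deficient yeast strain.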

[2] = NCI Yeast Anticancer Drug Screen. Data for the mec2-1 strain (AID 157); settings: S. cerevisiae mec2-1 strain, at 50.0 µM, hits give high values
Procedure, shortened: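 Using mec2-1 yeast: add compound, measure growth, express inhibition versus vehicle-treated cultures.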

[3] = NCI Yeast Anticancer Drug Screen. Data for the sgs1 mgt1 strain (AID 161);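 also: 0% = growth of cultures given vehicle only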; settings: S. cerevisiae sgs1 mgt1 strain, at 50.0 µM, hits give high values
Procedure, shortened: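 This yeast growth screen uses a strain with defined DNA-repair lesions; compound-treated growth is compared with vehicle-treated growth.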

[4] = NCI Yeast Anticancer Drug Screen. Data for the cln2 rad14 strain (AID 165);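 also: 0% = growth equal to vehicle treated cultures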; settings: S. cerevisiae cln2 rad14 strain, at 50.0 µM, hits give high values
Procedure, shortened: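 Yeast strain cln2 rad14, bearing defects in cell cycle control and DNA repair, serves as the test system; values reflect growth inhibition compared with vehicle.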

[5] = NCI Yeast Anticancer Drug Screen. Data for the bub3 strain (AID 167); settings: S. cerevisiae bub3 mutant strain, at 50.0 µM, hits give high values
Procedure, shortened: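 Part of a panel of yeast mutants defective in DNA damage repair or cell cycle regulation. Each strain is grown with compound, and inhibition is calculated relative to solvent-treated cultures.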

[6] = NCI Yeast Anticancer Drug Screen. Data for the mlh1 rad18 strain (AID 175); settings: S. cerevisiae mlh1 rad18 strain growth inhibition; at 50.0 µM; hits give high values
Procedure, shortened: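 Steps: expose repair-defective yeast to compound; measure growth; express inhibition against vehicle-treated controls.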

Measured: growth inhibition

CCOC(=O)Cc1csc(N=Nc2c(O)[nH]c3ccccc23)n1
inactive: [1] -2.55% | [2] -12.8% | [3] 10.6% | [4] 7.9% | [5] 5.85% | [6] 17.6%

CCOCC/C(C(=O)O)=C(\CC)C(=O)O
inactive: [1] 9.15% | [2] 2.55% | [3] 0% | [4] 8.7% | [5] -22.8% | [6] 9.05%

NNc1ncnc2cccc(Cl)c12
inactive: [1] 7.95% | [2] 27.2% | [3] 18.6% | [4] -24.7% | [5] 1.8% | [6] 11.9%

CC(=O)Nc1ccc([N+](=O)[O-])cc1Cl
inactive: [1] 27.6% | [2] 16.9% | [3] 16.8% | [4] -3.15% | [5] 5.1% | [6] 26.4%

CCCC1(c2ccccc2)CNC(=O)NC1
inactive: [1] -3.8% | [2] 19.5% | [3] 1.8% | [4] -9% | [5] 3.25% | [6] -2.95%

CCOC(=O)CC1CC(C)(C(=O)OCC)C(=O)CC1=O (stereo unspecified)
inactive: [1] -21.1% | [2] -4.9% | [3] -11% | [4] 8.35% | [5] 7.5% | [6] 0%

COc1cccc(/C=N\c2nc(-c3ccccc3Cl)cs2)c1O
inactive: [1] 44% | [2] 5.15% | [3] 32.4% | [4] 21.9% | [5] 39.6% | [6] 27.4%

CC(=O)N1Cc2c(N)ncnc2C1C (stereo unspecified)
inactive: [1] -10.9% | [2] -9.45% | [3] -18.8% | [4] -7.25% | [5] -0.25% | [6] -12.2%

[CH3][Sn]([CH3])([N](c1ccccn1)c1ccccn1)[N](c1ccccn1)c1ccccn1
inactive: [1] -8.85% | [2] 2.7% | [3] 17% | [4] -17.3% | [5] -1.65% | [6] -21.4%

COc1cc2c(oc(=O)c3cc4cc([Si](C)(C)C)oc4c(OC)c32)c2cccc(O)c12
inactive: [1] -0.5% | [2] -27.4% | [3] -26.6% | [4] -23.2% | [5] 6.9% | [6] -8.25%

N#CC(=S)Nc1ccc(Cl)c(Cl)c1
inactive: [1] -4.8% | [2] 27.9% | [3] 22.6% | [4] -36% | [5] -1.95% | [6] 31.8%

Cn1c(C(N)=O)cc(=O)n1-c1ccc([N+](=O)[O-])cc1
inactive: [1] 6.35% | [2] 18.7% | [3] 4.45% | [4] 3.8% | [5] -6% | [6] 0.35%

CCOCCC(C)(OCC)OCC
inactive: [1] -11.8% | [2] -36.1% | [3] -7% | [4] 15.7% | [5] -3.65% | [6] -5.3%

[N-]=[N+]=CC(=O)C1OC1c1ccc2ccccc2c1 (stereo unspecified)
inactive: [1] 0.8% | [2] 21.6% | [3] 0.8% | [4] 1.5% | [5] 14.3% | [6] 22.9%

COC(=O)c1nc(=S)[nH]c(C(=O)OC)c1C(=O)/C=C/c1ccccc1
inactive: [1] 0.1% | [2] -1.7% | [3] 8.05% | [4] -14.2% | [5] -1.75% | [6] 11.8%

CN(C)c1ccc(C=Nc2ccc3c(c2)C(N2CCOCC2)c2ccccc2-3)cc1 (stereo unspecified)
inactive: [1] -14.7% | [2] -7% | [3] -38.1% | [4] -5.3% | [5] -15.8% | [6] 0.35%

c1ccc(CNCc2ccccc2)cc1
inactive: [1] -2.65% | [2] 3.8% | [3] -37.8% | [4] -35.1% | [5] 18.6% | [6] 1.05%

Brc1cc2c(cc1CC1CCCCO1)OCO2 (stereo unspecified)
inactive: [1] -6.5% | [2] -17.1% | [3] 1.4% | [4] -61.9% | [5] -4.9% | [6] 0.85%

O=C1CC2(CCCC2)C(=O)N1c1cccc([N+](=O)[O-])c1
inactive: [1] 10.8% | [2] 5% | [3] 17.4% | [4] 11% | [5] 11.7% | [6] -4.85%

CCOC(=O)c1c[nH]c2c(=O)n(C)c(=O)[nH]c12
inactive: [1] 7.25% | [2] -7.75% | [3] 3.5% | [4] -28.8% | [5] 0.5% | [6] 24.1%

COC(=O)c1ccccc1Cl
inactive: [1] -11.2% | [2] 4% | [3] 9.05% | [4] -14.3% | [5] 6.65% | [6] 26.1%

C=CCC(O)CC=C
inactive: [1] -8% | [2] -47.5% | [3] 7.15% | [4] -6.5% | [5] 5.2% | [6] -1.7%

CN1CCOC1(C)CO (stereo unspecified)
inactive: [1] 3.85% | [2] -16.7% | [3] -10.3% | [4] -20.6% | [5] -8.5% | [6] -55%

Nc1nn2c(nc(N)c3c(N)[nH]nc32)c1N=Nc1ccc(Br)cc1
inactive: [1] -1.35% | [2] 11.8% | [3] -4.95% | [4] 10.2% | [5] 13.2% | [6] 0.1%

Cc1cn(CCCSCC2OC3OC4C(CO)OC(OC5C(CO)OC(OC6C(CO)OC(OC7C(CO)OC(OC8C(CO)OC(OC9C(CO)OC(OC2C(O)C3O)C(O)C9O)C(O)C8O)C(O)C7O)C(O)C6O)C(O)C5O)C(O)C4O)c(=O)[nH]c1=O (stereo unspecified)
inactive: [1] -21.6% | [2] -9.35% | [3] -18.4% | [4] 0% | [5] -1.85% | [6] -14.2%

C1OCC(C2OCOC2C2OCOC2C2COCO2)O1 (stereo unspecified)
inactive: [1] 7.8% | [2] 20.9% | [3] -5.25% | [4] -8.65% | [5] 34.9% | [6] 9.5%

Cc1ccc(Nc2ccc(O)c3c2C(=O)c2ccccc2C3=O)cc1
inactive: [1] -17.9% | [2] -3.6% | [3] 5.45% | [4] -29.6% | [5] 16.1% | [6] 15.5%

O=C(Nc1ccccc1F)OCCCl
inactive: [1] 11.8% | [2] -23.6% | [3] 6.55% | [4] 1.45% | [5] 3.55% | [6] 4.4%

CCOc1ccccc1NC(=O)C(Br)C(Br)c1ccccc1 (stereo unspecified)
inactive: [1] -1.1% | [2] 0.65% | [3] 30.9% | [4] -20.9% | [5] 20.1% | [6] 42.3%

CC1NC(C(=O)O)Cc2cc(O)c(O)cc21 (stereo unspecified)
inactive: [1] -21.2% | [2] -36.6% | [3] -30.8% | [4] 5.35% | [5] -34.8% | [6] -49.2%

C[C@@]1(Cc2ccccc2)C(=O)N2[C@@H](CO)C(c3ccccc3)O[C@]2(C)c2ccccc21 (stereo partly specified)
inactive: [1] -10.8% | [2] 4.7% | [3] -14.7% | [4] -6.05% | [5] -8.8% | [6] -29.3%

O=C1c2cc3c(cc2CC1Cc1ccc2c(c1)CCC2)CCC3 (stereo unspecified)
inactive: [1] -28.8% | [2] -23.8% | [3] -33.2% | [4] -34% | [5] -20.5% | [6] -33.1%

C=C1CN=C(Nc2ccc(Cl)cc2)S1
inactive: [1] -11.1% | [2] 18.1% | [3] -14.8% | [4] 17.2% | [5] 11.5% | [6] -13.7%

C1CSC(Sc2nc(SC3=NCCS3)nc(SC3=NCCS3)n2)=N1
inactive: [1] -22% | [2] -10.7% | [3] -10% | [4] -30.3% | [5] -31.2% | [6] -26.4%

COC(=O)c1nc(=S)[nH]c(C(=O)OC)c1C(=O)c1cccnc1
inactive: [1] -4.3% | [2] 15.2% | [3] 17.4% | [4] 4.25% | [5] 39.4% | [6] 17.9%

O=C(Nc1ccccc1)N1CC2(CN1)CNN(C(=O)Nc1ccccc1)C2
inactive: [1] -3.35% | [2] -3.25% | [3] 15.7% | [4] -8% | [5] -3.35% | [6] -9.75%
